The text below walks through data of article PMC7862700, “An all-to-all approach to the identification of sequence-specific readers for epigenetic DNA modifications on cytosine”.

Assay in all cases: DAPPL (digital affinity profiling via proximity ligation, sequencing); 10 mM Tris-HCl pH 7.5, 50 mM NaCl, 1 mM DTT, 4% glycerol, room temperature, 30 min; GST-TFs on glutathione beads, 16-mer random dsDNA library, 0.1% formaldehyde crosslink after washing; high values mean tight binding
One assay concerns the target T1, FLI1 (Homo sapiens, UniProt Q01543 1-452).
T1 sequence: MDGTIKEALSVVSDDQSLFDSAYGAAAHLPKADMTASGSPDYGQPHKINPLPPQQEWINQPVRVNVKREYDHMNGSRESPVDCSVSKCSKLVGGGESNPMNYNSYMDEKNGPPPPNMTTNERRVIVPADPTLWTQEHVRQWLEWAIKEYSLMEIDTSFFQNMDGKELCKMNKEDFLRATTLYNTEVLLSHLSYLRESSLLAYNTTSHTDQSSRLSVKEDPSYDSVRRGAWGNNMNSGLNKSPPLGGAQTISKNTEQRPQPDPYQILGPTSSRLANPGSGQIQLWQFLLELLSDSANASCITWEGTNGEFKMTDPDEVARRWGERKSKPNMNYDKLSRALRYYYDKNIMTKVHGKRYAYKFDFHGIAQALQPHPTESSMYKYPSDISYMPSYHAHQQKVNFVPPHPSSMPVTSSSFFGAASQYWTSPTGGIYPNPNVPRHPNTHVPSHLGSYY
The conditions noted are these: protein: recombinant; tags: N-terminal GST; dsDNA, one strand shown. The method in brief: (§1)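 Pools were built from human transcription factors expressed in yeast as GST fusions, captured on glutathione beads and DNA-barcoded, along with a tag-only sample. Incubation with 200 nmole of a 16-mer random double-stranded DNA library lasted 30 min at room temperature in Tris/NaCl/DTT/glycerol buffer, and was followed by washing, 0.1% formaldehyde crosslinking, proximity ligation, PCR amplification and Illumina NextSeq500 sequencing. Binding signal is the quotient of each hexamer's read frequency for a factor and its frequency for the tag-only sample.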

The target of the next assay is T2, ELK1 (Homo sapiens, UniProt P19419 1-428).
T2 sequence: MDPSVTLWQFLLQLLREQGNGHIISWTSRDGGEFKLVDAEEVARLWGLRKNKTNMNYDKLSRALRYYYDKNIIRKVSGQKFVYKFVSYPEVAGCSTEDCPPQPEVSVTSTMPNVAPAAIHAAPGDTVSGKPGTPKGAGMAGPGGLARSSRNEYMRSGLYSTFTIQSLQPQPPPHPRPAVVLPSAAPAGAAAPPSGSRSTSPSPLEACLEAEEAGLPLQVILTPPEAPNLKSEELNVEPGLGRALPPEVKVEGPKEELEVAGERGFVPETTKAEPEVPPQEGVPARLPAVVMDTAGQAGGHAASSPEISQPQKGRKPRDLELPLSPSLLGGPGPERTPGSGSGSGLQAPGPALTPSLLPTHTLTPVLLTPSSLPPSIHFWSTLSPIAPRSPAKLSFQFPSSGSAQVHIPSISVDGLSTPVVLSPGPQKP
Particulars: protein: recombinant; tags: N-terminal GST; dsDNA, one strand shown. The procedure, abridged: as §1

The next assay addresses T3, GABPA (Homo sapiens, UniProt Q06546 1-454).
T3 sequence: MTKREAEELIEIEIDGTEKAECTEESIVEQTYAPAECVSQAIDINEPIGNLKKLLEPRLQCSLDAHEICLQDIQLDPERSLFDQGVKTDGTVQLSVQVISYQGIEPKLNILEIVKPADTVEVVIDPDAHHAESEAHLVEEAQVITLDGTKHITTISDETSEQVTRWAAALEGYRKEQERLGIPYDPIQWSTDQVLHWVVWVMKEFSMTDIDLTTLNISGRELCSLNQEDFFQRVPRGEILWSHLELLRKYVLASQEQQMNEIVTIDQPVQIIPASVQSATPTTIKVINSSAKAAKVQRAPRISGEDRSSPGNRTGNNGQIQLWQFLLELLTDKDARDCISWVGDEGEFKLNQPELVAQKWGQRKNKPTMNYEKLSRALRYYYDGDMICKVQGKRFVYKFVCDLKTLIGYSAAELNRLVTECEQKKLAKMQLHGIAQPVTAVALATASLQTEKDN
The conditions noted are these: protein: recombinant; tags: N-terminal GST; dsDNA, one strand shown. The procedure, abridged: as §1

A further assay deals with T4, ERG (Homo sapiens, UniProt P11308 1-479).
T4 sequence: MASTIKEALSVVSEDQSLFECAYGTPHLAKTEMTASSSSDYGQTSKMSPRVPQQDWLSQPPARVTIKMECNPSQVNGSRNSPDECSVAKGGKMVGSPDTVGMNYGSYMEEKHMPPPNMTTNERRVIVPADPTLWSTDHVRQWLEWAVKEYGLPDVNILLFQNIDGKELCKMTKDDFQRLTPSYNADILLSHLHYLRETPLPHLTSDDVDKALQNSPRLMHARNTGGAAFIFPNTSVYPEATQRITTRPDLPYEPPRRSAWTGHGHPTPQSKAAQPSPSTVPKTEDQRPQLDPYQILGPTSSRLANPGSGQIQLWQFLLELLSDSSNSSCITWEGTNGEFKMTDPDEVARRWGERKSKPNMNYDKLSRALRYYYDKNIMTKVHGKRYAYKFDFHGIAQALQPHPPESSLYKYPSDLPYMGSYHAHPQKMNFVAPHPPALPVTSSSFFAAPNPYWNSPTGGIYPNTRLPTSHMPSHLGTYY
The conditions noted are these: protein: recombinant; tags: N-terminal GST; dsDNA, one strand shown. The method in brief: as §1

The next assay has as its target ELF1 (Homo sapiens, UniProt P32519 1-619). The conditions noted are these: protein: recombinant; tags: N-terminal GST; dsDNA, one strand shown. The procedure, abridged:
as §1

The target in the next assay is T5, EHF (Homo sapiens, UniProt Q9NZC4 1-300).
T5 sequence: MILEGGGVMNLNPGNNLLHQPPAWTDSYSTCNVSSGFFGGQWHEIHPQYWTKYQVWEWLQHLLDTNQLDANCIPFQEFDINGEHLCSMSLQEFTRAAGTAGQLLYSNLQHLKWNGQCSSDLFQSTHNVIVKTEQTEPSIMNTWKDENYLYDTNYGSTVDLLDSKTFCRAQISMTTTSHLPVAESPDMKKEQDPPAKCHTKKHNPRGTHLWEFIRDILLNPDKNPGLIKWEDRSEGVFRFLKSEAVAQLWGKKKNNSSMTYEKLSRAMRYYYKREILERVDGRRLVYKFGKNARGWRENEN
The conditions noted are these: protein: recombinant; tags: N-terminal GST; dsDNA, one strand shown. The procedure, abridged:
as §1

The next assay concerns the target SPI1 (Homo sapiens, UniProt P17947 1-270). The conditions noted are these: protein: recombinant; tags: N-terminal GST; dsDNA, one strand shown. The method in brief: as §1
Another assay deals with SPIB (Homo sapiens, UniProt Q01892 1-262). Particulars: protein: recombinant; tags: N-terminal GST; dsDNA, one strand shown. The procedure, abridged: as §1
Another assay addresses T6, ELK3 (Homo sapiens, UniProt P41970 1-407).
T6 sequence: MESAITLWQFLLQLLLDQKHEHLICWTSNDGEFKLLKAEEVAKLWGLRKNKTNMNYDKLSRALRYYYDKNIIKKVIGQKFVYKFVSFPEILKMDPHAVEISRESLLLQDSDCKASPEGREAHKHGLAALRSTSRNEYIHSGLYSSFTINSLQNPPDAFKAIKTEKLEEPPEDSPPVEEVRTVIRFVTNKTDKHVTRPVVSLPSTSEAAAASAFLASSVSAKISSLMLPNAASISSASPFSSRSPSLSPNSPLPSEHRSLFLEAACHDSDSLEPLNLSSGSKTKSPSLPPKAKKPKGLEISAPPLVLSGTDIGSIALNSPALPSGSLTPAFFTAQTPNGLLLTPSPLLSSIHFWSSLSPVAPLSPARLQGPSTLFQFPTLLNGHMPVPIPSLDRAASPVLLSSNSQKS
The conditions noted are these: protein: recombinant; tags: N-terminal GST; dsDNA, one strand shown. The method in brief:
as §1

Another assay has as its target T7, FEV (Homo sapiens, UniProt Q99581 1-238).
T7 sequence: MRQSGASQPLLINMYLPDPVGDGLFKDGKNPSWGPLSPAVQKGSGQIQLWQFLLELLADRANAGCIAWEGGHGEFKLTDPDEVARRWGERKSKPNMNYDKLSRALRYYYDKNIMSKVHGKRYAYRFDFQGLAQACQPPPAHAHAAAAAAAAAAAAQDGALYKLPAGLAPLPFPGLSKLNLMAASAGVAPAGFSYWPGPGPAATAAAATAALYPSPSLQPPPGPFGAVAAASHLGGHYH
The conditions noted are these: protein: recombinant; tags: N-terminal GST; dsDNA, one strand shown. The procedure, abridged:
as §1

The target in the next assay is ETV5 (Homo sapiens, UniProt P41161 1-510). The conditions noted are these: protein: recombinant; tags: N-terminal GST; dsDNA, one strand shown. The procedure, abridged:
as §1

The target in the next assay is HSF1 (Homo sapiens, UniProt Q00613 1-529). Particulars: protein: recombinant; tags: N-terminal GST; chain copies: 3; dsDNA, one strand shown. The procedure, abridged:
as §1

A further assay deals with T8, SPIC (Homo sapiens, UniProt Q8N5J4 1-248).
T8 sequence: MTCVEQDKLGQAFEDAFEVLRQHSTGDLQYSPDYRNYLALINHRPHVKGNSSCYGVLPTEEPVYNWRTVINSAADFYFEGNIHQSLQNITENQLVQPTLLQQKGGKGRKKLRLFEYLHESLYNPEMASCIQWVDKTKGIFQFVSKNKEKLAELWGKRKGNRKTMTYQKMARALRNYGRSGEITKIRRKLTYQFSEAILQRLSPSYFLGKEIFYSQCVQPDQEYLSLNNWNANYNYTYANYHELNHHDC
Particulars: protein: recombinant; tags: N-terminal GST; dsDNA, one strand shown. The method in brief: as §1

A further assay deals with ELF4 (Homo sapiens, UniProt Q99607 1-663). The conditions noted are these: protein: recombinant; tags: N-terminal GST; dsDNA, one strand shown. The method in brief: as §1
In another assay the target is T9, ELK4 (Homo sapiens, UniProt P28324-2 1-405).
T9 sequence: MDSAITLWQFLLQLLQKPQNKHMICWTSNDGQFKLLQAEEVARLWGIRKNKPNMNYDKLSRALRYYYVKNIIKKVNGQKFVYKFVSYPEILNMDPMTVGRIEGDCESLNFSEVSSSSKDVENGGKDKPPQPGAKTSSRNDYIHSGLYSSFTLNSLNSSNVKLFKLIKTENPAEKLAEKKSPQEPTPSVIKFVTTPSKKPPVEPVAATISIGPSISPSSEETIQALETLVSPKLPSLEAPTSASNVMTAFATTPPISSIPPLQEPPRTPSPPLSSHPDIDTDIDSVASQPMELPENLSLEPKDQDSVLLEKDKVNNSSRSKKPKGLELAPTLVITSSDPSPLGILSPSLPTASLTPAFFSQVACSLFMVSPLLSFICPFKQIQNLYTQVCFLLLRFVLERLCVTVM
Particulars: protein: recombinant; tags: N-terminal GST; dsDNA, one strand shown. The procedure, abridged: as §1

A further assay deals with T10, ETV2 (Homo sapiens, UniProt O00321 1-342).
T10 sequence: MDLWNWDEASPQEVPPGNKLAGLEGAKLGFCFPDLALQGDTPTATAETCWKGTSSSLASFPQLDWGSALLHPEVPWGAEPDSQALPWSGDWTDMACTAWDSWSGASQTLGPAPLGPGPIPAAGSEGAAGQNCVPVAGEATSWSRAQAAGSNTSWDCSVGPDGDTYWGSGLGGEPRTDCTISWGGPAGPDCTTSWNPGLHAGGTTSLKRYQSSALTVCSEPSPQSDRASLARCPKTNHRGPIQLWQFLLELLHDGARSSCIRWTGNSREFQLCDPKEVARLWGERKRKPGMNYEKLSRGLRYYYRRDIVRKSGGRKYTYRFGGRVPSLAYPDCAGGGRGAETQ
Particulars: protein: recombinant; tags: N-terminal GST; dsDNA, one strand shown. The method in brief:
as §1

The next assay addresses T11, ELF3 (Homo sapiens, UniProt P78545 1-371).
T11 sequence: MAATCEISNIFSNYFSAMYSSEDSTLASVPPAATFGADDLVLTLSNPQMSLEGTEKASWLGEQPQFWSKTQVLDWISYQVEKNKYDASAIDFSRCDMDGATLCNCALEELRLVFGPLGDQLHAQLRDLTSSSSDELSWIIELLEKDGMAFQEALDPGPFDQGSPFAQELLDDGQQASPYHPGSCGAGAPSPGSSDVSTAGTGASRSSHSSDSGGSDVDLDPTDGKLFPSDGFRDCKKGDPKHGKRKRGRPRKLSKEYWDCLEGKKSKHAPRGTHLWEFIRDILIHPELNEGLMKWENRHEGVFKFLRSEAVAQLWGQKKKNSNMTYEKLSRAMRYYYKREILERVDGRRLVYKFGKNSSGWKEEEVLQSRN
Particulars: protein: recombinant; tags: N-terminal GST; dsDNA, one strand shown. The procedure, abridged:
as §1

In a further assay the target is CRX (Homo sapiens, UniProt O43186 1-299). The conditions noted are these: protein: recombinant; tags: N-terminal GST; dsDNA, one strand shown. The method in brief: as §1
The next assay addresses ETV1 (Homo sapiens, UniProt P50549 1-477). Particulars: protein: recombinant; tags: N-terminal GST; dsDNA, one strand shown. The procedure, abridged:
as §1

HSF1, sequence (Q00613 whole entry): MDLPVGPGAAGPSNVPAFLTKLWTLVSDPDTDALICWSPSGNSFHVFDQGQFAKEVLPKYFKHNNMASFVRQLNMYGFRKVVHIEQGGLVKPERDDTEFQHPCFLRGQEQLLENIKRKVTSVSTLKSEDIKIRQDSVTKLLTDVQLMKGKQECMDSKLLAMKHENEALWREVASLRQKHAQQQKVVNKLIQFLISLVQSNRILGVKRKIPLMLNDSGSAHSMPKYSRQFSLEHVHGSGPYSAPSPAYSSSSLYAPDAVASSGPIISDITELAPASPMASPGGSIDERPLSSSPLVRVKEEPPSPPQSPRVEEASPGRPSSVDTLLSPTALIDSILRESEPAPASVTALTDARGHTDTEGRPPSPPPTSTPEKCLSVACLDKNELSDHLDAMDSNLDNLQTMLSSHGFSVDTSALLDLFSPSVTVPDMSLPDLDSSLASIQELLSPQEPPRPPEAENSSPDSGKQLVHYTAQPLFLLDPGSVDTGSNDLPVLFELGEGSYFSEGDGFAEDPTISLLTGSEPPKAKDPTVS
SPIB, sequence (Q01892 whole entry): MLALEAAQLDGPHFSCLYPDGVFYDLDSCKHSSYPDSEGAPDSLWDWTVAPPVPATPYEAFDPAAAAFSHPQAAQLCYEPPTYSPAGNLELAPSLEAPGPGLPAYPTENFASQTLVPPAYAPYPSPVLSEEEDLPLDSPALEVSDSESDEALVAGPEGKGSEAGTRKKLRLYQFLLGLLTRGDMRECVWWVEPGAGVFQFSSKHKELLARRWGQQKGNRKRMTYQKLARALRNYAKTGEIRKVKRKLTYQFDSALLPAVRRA
ELF4, sequence (Q99607 whole entry): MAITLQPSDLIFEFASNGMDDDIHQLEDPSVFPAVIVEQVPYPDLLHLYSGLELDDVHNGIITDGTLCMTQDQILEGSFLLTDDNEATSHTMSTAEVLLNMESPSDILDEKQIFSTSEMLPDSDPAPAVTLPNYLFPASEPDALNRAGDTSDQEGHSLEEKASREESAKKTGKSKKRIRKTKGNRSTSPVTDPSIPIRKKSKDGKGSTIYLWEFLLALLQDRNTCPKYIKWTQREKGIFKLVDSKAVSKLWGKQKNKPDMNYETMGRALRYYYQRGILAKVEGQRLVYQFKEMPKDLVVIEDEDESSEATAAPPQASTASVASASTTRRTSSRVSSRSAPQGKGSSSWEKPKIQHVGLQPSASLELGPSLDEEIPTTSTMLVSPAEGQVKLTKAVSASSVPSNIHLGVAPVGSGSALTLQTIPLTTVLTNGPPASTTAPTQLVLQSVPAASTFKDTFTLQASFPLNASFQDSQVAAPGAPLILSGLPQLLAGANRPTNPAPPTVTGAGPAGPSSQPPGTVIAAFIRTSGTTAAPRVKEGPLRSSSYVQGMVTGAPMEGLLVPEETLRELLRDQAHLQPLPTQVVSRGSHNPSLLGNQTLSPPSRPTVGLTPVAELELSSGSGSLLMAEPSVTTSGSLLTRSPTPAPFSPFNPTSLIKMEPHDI
ELF1, sequence (P32519 whole entry): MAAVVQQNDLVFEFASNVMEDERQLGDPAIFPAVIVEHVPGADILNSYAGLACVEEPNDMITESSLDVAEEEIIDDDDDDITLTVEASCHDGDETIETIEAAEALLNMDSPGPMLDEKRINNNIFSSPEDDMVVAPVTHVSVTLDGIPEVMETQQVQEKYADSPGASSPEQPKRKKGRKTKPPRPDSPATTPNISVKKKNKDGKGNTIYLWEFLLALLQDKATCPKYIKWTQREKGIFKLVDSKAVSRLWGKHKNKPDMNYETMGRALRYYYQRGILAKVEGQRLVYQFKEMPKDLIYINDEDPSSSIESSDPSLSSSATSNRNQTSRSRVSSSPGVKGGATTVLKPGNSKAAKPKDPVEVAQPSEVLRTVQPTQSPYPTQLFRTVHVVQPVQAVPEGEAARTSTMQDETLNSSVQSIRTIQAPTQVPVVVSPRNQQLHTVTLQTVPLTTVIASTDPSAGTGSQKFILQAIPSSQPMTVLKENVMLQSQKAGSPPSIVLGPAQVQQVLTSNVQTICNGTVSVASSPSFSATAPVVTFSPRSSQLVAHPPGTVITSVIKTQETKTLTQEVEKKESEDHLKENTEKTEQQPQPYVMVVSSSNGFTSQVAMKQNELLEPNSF
CRX, sequence (O43186 whole entry): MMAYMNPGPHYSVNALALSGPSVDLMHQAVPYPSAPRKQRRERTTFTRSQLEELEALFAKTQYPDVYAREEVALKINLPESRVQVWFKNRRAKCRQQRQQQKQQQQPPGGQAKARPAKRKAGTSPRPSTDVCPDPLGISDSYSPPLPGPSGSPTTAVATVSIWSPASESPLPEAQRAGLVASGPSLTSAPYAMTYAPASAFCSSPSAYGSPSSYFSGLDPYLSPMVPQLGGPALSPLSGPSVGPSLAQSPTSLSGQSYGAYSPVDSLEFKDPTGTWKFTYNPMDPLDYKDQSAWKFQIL
ETV1, sequence (P50549 whole entry): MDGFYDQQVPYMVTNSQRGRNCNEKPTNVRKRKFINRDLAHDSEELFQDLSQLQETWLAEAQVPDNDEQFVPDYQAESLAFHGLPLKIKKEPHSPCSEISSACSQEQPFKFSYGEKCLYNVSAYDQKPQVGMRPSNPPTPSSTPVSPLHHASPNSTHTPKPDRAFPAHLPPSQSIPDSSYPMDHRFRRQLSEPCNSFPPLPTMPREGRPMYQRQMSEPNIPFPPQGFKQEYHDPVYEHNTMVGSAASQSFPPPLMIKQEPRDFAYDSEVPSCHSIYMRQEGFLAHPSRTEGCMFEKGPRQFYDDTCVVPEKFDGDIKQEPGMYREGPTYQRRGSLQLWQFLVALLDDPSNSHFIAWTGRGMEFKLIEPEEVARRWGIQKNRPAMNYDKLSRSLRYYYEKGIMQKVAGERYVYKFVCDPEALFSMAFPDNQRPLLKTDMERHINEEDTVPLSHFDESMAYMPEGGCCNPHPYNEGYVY
ETV5, sequence (P41161 whole entry): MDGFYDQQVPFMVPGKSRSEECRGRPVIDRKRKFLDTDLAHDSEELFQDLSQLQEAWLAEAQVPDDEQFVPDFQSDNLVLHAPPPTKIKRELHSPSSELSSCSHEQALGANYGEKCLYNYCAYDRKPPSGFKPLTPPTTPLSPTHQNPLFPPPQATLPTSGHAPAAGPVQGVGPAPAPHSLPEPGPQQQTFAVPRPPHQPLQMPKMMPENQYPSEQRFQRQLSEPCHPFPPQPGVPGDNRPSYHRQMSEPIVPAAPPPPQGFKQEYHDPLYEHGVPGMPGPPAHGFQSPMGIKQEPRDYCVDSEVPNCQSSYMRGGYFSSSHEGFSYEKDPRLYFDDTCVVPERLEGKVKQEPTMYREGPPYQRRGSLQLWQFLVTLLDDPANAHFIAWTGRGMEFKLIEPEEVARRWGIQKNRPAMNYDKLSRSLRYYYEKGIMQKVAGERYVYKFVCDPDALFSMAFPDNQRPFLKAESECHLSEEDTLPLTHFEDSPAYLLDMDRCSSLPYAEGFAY

With CTTTAC, the binding signal with FLI1 is 1.24 fold enrichment (6-mer frequency, TF over GST control); with ELK1 it was 1.43 fold enrichment (6-mer frequency, TF over GST control); with GABPA it was 1.51 fold enrichment (6-mer frequency, TF over GST control); with ERG, 1.31 fold enrichment (6-mer frequency, TF over GST control); with ELF1 it was 1.4 fold enrichment (6-mer frequency, TF over GST control); in the assay with EHF, 1.38 fold enrichment (6-mer frequency, TF over GST control). The binding signal is 1.4 fold enrichment (6-mer frequency, TF over GST control) in the assay with SPI1; 1.41 fold enrichment (6-mer frequency, TF over GST control) with SPIB; 1.47 fold enrichment (6-mer frequency, TF over GST control) with ELK3; 1.31 fold enrichment (6-mer frequency, TF over GST control) with FEV; 1.3 fold enrichment (6-mer frequency, TF over GST control) in the assay with ETV5; 1.37 fold enrichment (6-mer frequency, TF over GST control) in the assay with HSF1. The binding signal with SPIC was 1.4 fold enrichment (6-mer frequency, TF over GST control); in the assay with ELF4 it was 1.45 fold enrichment (6-mer frequency, TF over GST control); with ELK4, 1.44 fold enrichment (6-mer frequency, TF over GST control); in the assay with ETV2, 1.41 fold enrichment (6-mer frequency, TF over GST control); with ELF3, 1.44 fold enrichment (6-mer frequency, TF over GST control); with CRX it was 1.51 fold enrichment (6-mer frequency, TF over GST control). Moreover, the binding signal in the assay with ETV1 is 1.3 fold enrichment (6-mer frequency, TF over GST control).
